Laboratory results: ChEMBL document CHEMBL3988442, “University of Dundee, Small-Polar-MMV Screening Library” (2021)

Molecular target: Shiga toxin 2 (Escherichia coli O157:H7) (UniProt P09385+P09386)
Experiment: E. coli 0.157:H7 Shiga Toxin SOP - stx2 screening assay
Assay type: functional
Design: scale not given: direction of the effect not stated beside the values
Conditions: 30 µM

SMILES	Percent Effect
CCc1cccc(OCC(=O)N2CCCC(n3cncn3)C2)c1 (stereo not given)	26%
Cc1[nH]/c(=N\C(=O)c2csc(NCC(C)C)n2)sc1C	12%
O=C(CN1CCc2cncnc2C1)NCCOc1ccccc1	21.9%
CCOc1ccc(-c2ccnc(CC)n2)cc1C(=O)O	0.242%
CCc1nnsc1C(=O)NCCn1nc2ccccn2c1=O	-19.6%
Cc1ccc(CN2CCn3cc(CN(C)Cc4ccco4)nc3C2)o1	-24.1%
CN(Cc1nnc2n1CCC2)C(=O)Cc1ccc2c(c1)OCCO2	18.1%
CCOCC(O)CN1CCN(C(=O)c2cc(F)ccc2C)CC1 (stereo not given)	9.83%
CCC(=O)N1CCCC1c1nccnc1Nc1nc(C)cc(C)n1 (stereo not given)	-28.8%
CC(=O)N1CCNCC1c1cccc(C(=O)N(C)C)c1 (stereo not given)	8.72%
CCc1cc(C(=O)N2CCC(Nc3ccc(C)nn3)CC2)sc1C	-27.9%
CCC(CC)C(CNC(=O)Nc1ccc(C)cc1)N1CCOCC1 (stereo not given)	-3.64%
O=c1c2ccccc2nc2n1C(CSc1ccc(Cl)cc1Cl)CN2 (stereo not given)	9.69%
CN1CCOC(CNCc2coc(-c3cccs3)n2)C1 (stereo not given)	-17.6%
CCOc1cc(CNC(=O)N2CCC(Cc3cnn(C)c3)C2)ccn1 (stereo not given)	2.76%
COCc1nc2cc(NCc3ccc(C)o3)ccc2o1	-21.1%
CNC(=O)NC(=O)CN1CCC(c2cccc(F)c2)C1 (stereo not given)	19.2%
CCNC(=O)Nc1ccc2c(ccn2CC(=O)N(CC)CC)c1	30.4%
COc1ccc(CNC2CCCN(Cc3noc(C)n3)C2)cc1F (stereo not given)	6.55%
Cc1cc(C)c2nc(CN3CCCC(c4cc[nH]n4)C3)cc(O)c2c1 (stereo not given)	0.0646%

SMILES	Percent Effect
Cc1ccccc1-n1ncc(C(=O)N2CCCC2c2cnn(C)c2)c1C (stereo not given)	10.1%
CC(C)c1cc(NC(=O)CN2CCc3ccccc3C2)on1	-13%
Cc1nc(CN2CCN(C(=O)c3sccc3C3CC3)CC2)cs1	13.6%
CC(C)C(=O)N1CCN(C(=O)c2cscn2)[C@H]2CS(=O)(=O)C[C@H]21	-5.71%
c1nc2c(c(-c3ccsc3)n1)CCN(Cc1ccoc1)CC2	-46%
CCS(=O)(=O)N1CCC2(CC(=O)N(c3cccc(C)c3)C2)C1 (stereo not given)	-11.5%
CN(C)c1ccccc1C(=O)N1C[C@@H](CN2CCOCC2)[C@@H](CO)C1	10.2%
O=C1CC(c2ccc(C(=O)O)cc2)c2ncn(-c3ccccc3)c2N1 (stereo not given)	-25.4%
O=C(CCC1CCCO1)NCc1ccnc(-n2cccn2)c1 (stereo not given)	21.6%
CC(=O)N1CCCn2nc(CNS(=O)(=O)N3CCCCCC3)cc2C1	-4.22%
Cc1cc(C)cc(NS(=O)(=O)c2cc3c(c(C(=O)O)c2)OCCO3)c1	-24.3%
CCN(CC)Cc1ccc(C(=O)N2CCCCC2Cn2cccn2)o1 (stereo not given)	1.31%
CSCC(C)(O)CNC(=O)c1ccc(Br)cc1C (stereo not given)	-16%
Cc1ncc(CN(C)CC2CCCN2c2cccnn2)s1 (stereo not given)	9.48%
O=C(Nc1cc(C(F)(F)F)c[nH]c1=O)c1ccco1	5.24%
O=C(NCc1ccoc1)NC1CCCN(c2ncccn2)C1 (stereo not given)	15.2%
COCc1cccc(CNCc2c(C)nn(C)c2N(C)C)c1	1.1%
CCOCC(O)CN1CCN(C(=O)c2ccnc(N(C)C)c2)CC1 (stereo not given)	-13.4%
CC1(C(=O)N2CCOCC2)CN(Cc2ccccn2)CCO1 (stereo not given)	-6.1%
Nc1nccc(NCc2cc3n(n2)CCCN(C2CCCCC2)C3)n1	-9.53%
